Drawing on PubChem BioAssay (NCATS), this text covers Potency for 42 molecules.

The structures appear in SMILES notation. Records with an inconclusive call do not appear. A call without a number means that no potency is given here. A number with no mark means an inactive call. Activity calls are given as the source filed them. Calls follow the shape of the dose curve; as a rule, active = well fitted curve in the direction sought with a large enough effect; inconclusive = small, poorly fitted or top-dose-only effect, or another doubt; inactive = no such curve, though single readings can be large; an effect the other way counts as inactive or inconclusive.

The target in assay [1] is Aldehyde dehydrogenase, mitochondrial (Homo sapiens) (UniProt P05091). The assay is described as follows: qHTS for Inhibitors of the Aldehyde Dehydrogenase Family (ALDH2) Primary screen (AID 2061308; also: nearly all actives have a fitted effect of over 55% in size). (In general: qHTS replaces the single test concentration by a dilution series.)
Assay [2] concerns the target Retinaldehyde dehydrogenase 3 (Homo sapiens) (UniProt P47895). The experiment in a line: qHTS for Inhibitors of the Aldehyde Dehydrogenase Family (ALDH1A3) Primary screen (AID 2061315).

`CCN(CC)CCn1c(-c2ccccc2)nc2c(NC3CCCCC3)nc(C)nc21`: the Potency entry in assay [1] and in assay [2] was “inactive” throughout.
Turning to `COc1ccccc1-n1cnc2cc(C(=O)N3CCCCC3)ccc21`, the Potency result in assay [1] and in assay [2] was “inactive” each time.
For the molecule `C(#Cc1cccs1)c1cccnc1`, the Potency result in assay [1] and in assay [2] was “inactive” throughout.
For the molecule `COc1cccc(-c2nnc3n2N=C(c2c(OC)cccc2OC)CS3)c1OC`, the Potency result in assay [1] and in assay [2] was “inactive” throughout.
Take `CN(Cc1ccccc1)C(=O)C1CCN(Cc2cccc3ccccc23)CC1`: the Potency result in assay [1] and in assay [2] was “inactive” each time.
Consider `Cc1nc(NCc2ccccc2)c2nc(-c3ccccc3)n(CCN(C)C)c2n1`, for which the Potency result in assay [1] and in assay [2] was “inactive” throughout.
`COc1ccccc1C1=Nn2c(nnc2-c2cccc(OC)c2OC)SC1`: the Potency result in assay [1] and in assay [2] was “inactive” each time.
As to `CCCn1c(-c2ccc(F)cc2)nc2c(NCCN(C)C)nc(C)nc21`, the Potency result in assay [1] and in assay [2] was “inactive” in each case.
Take `Cc1cc(NS(=O)(=O)C2CCN(C(=O)Cc3ccc(Cl)c(Cl)c3)CC2)no1`: the Potency entry in assay [1] and in assay [2] was “inactive” each time.
In the case of `Cc1ccc(OCCCn2c(CCNC(=O)C3CCCCC3)nc3ccccc32)cc1`, the Potency result in assay [1] and in assay [2] was “inactive” in each case.
`O=C(CNC(=O)c1cccc(Cl)c1)OC(C(=O)Nc1cc(C(F)(F)F)ccc1Cl)c1ccccc1` (centres undefined): the Potency result in assay [1] and in assay [2] was “inactive” throughout.
In the case of `CC(C)Oc1ccc(CCNC(=O)c2cc3sccc3n2Cc2ccccc2)cc1OC(C)C`, the Potency entry in assay [1] and in assay [2] was “inactive” throughout.
`CCc1ccc(NC(=O)c2cnn3c(C)cc(-c4ccccc4)nc23)cc1`: the Potency result in assay [1] and in assay [2] was “inactive” throughout.
As to `Cc1ccc(NS(=O)(=O)c2ccc3c(c2)n(C)c(=O)n3C)cc1C`, the Potency result in assay [1] and in assay [2] was “inactive” throughout.
In the case of `Cc1ccc(S(=O)(=O)Nc2cnccc2C(=O)Nc2nc(-c3ccc(Oc4ccccc4)cc3)cs2)cc1`, the Potency entry in assay [1] and in assay [2] was “inactive” each time.
On to `O=c1ccc2ccc(OCCCCN3CCN(c4cccc5sccc45)CC3)cc2[nH]1`, for which the Potency result in assay [1] and in assay [2] was “inactive” throughout.
On to `O=C(O)c1ccc(-c2noc(-c3cccc(C(F)(F)F)c3)n2)cc1`, for which the Potency entry in assay [1] and in assay [2] was “inactive” in each case.
Turning to `O=S(=O)(c1cccc2ccccc12)n1ccc2ccc(N3CCN4CCCC4C3)cc21` (centres undefined), the Potency result in assay [1] and in assay [2] was “inactive” throughout.
Take `COc1cc(OC)cc(-c2csc(N3CCC(C(N)=O)CC3)n2)c1`: the Potency entry in assay [1] and in assay [2] was “inactive” in each case.
Regarding `O=C1CCc2cc(S(=O)(=O)Nc3cccc(Br)c3)ccc2N1`, the Potency result in assay [1] and in assay [2] was “inactive” each time.
Consider `COc1nccc(-c2nc(Nc3ccc(F)c(F)c3)c3ccccc3n2)c1Cl`, for which the Potency result in assay [1] and in assay [2] was “inactive” in each case.
Regarding `CONC(=O)C[C@@H](C#N)NC(=O)[C@@H]1CCCN1C(=O)[C@@H](NC(=O)c1ccc(N)c(Cl)c1)C(C)(C)C`, the Potency entry in assay [1] and in assay [2] was “inactive” throughout.
Take `C=C(C)C(=O)O[C@H]1C[C@@](C)(O)C(=O)CC(O)/C(C)=C\[C@H]2OC(=O)C(=C)[C@H]12` (some centres undefined): the Potency entry in assay [1] and in assay [2] was “inactive” in each case.
As for `Cc1ccc(NS(=O)(=O)c2ccc3ccccc3c2)cc1C`, the Potency entry in assay [1] and in assay [2] was “inactive” each time.
As for `COc1ccc(NC(=O)c2[nH]c(C)c(C(C)=O)c2C)cc1[S+](=O)([O-])Nc1ccccc1C#N`, the Potency entry in assay [1] and in assay [2] was “inactive” throughout.
Regarding `Cc1cccc(-n2cnc3cc(C(=O)N4CCCC(c5ccccc5)C4)ccc32)c1` (centres undefined), the Potency entry in assay [1] and in assay [2] was “inactive” each time.
For the molecule `N#Cc1c(-c2cc(C(F)(F)F)cc(C(F)(F)F)c2)no[n+]1[O-]`, the Potency entry in assay [1] and in assay [2] was “inactive” in each case.
With `COc1cccc(Cn2ncc3c4sc(Br)cc4n(C)c3c2=O)c1`, the Potency entry in assay [1] and in assay [2] was “inactive” in each case.
`Cc1ccc(C[C@H](C(=O)O)N2C(=O)c3ccc(C(=O)O)cc3C2=O)cc1`: the Potency result in assay [1] and in assay [2] was “inactive” throughout.
Turning to `O=C(Nc1ccc(Cl)c(Cl)c1)Nc1nnc(-c2ccncc2)s1`, the Potency entry in assay [1] and in assay [2] was “inactive” in each case.
On to `CC1(C)CC2CC(C)(CN2S(=O)(=O)c2ccc(C(=O)Nc3ccc(Cl)cc3)cc2)C1` (centres undefined), for which the Potency result in assay [1] and in assay [2] was “inactive” each time.
For the molecule `CN(Cc1ccco1)c1ncnc2ccc(-c3ccc4c(ccn4C)c3)cc12`, the Potency result in assay [1] and in assay [2] was “inactive” in each case.
For the molecule `O=C(NCc1ccc(F)cc1)n1c(-c2ccccc2)c(P(=S)(c2ccccc2)c2ccccc2)c2ccccc21`, the Potency result in assay [1] and in assay [2] was “inactive” in each case.
Consider `O=C(/C=C/c1ccccc1Br)NCCc1nc2ccccc2[nH]1`, for which the Potency entry in assay [1] and in assay [2] was “inactive” throughout.
Consider `CCOc1ccc(CCNC(=O)c2cccc(C(=O)c3ccccc3)c2)cc1OCC`, for which the Potency result in assay [1] and in assay [2] was “inactive” in each case.
For `CC(=O)Nc1ccccc1OC1=N[S+](=O)([O-])c2ccccc21`, the Potency entry in assay [1] and in assay [2] was “inactive” throughout.
As to `O=C(Cn1cc(CN(Cc2ccccc2)Cc2ccccc2)nn1)Nc1cc(C(F)(F)F)ccc1Cl`, the Potency entry in assay [1] and in assay [2] was “inactive” throughout.
With `CN(C)CCCN1CCCN(C(=O)c2cccc(-c3cc(O)c4ncccc4c3)c2)C1`, the Potency entry in assay [1] and in assay [2] was “inactive” in each case.
On to `c1ccc2c(Nc3nnc(-c4ccncc4)s3)cccc2c1`, for which the Potency result in assay [1] and in assay [2] was “inactive” each time.
Regarding `CC(C)(C)OC(=O)Cc1nnc(C(C(=O)OCc2ccccc2)c2ccccc2)s1` (centres undefined), the Potency result in assay [1] and in assay [2] was “inactive” in each case.
As to `O=C1c2ccccc2C(=O)N1c1nccs1`, the Potency result in assay [1] and in assay [2] was “inactive” each time.
As to `c1c[nH]c(CNc2ncnc3ccc(-c4ccc5c(c4)OCO5)cc23)n1`, the Potency result in assay [1] and in assay [2] was “inactive” each time.
